The values that follow come from the supplement of paper PMC8975748.

Structures are written as SMILES. Structures can show the parent of a compound that is named as a salt.

The subject of the assay is Saccharomyces cerevisiae BY4741 SeMeCo community. Nature of the assay: z-score of subpopulation abundance vs DMSO median, subpopulation auxotrophic for H; higher = larger share of this subpopulation than in DMSO controls. The note with it: 10 µM; 24 h; SM minimal medium; subpopulation (auxotrophy): H. The protocol: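 Fluorescent four-plasmid SeMeCo (self-establishing metabolically cooperating S. cerevisiae BY4741 community; plasmids pH-mRuby2, pL-mWasabi, pU-eCFP, pM-TagRFP657) was grown 24 h in minimal SM medium with each Selleck FDA-approved drug at 10 µM in 384-well plates. Cells were fixed and imaged by high-content confocal microscopy. For each auxotrophic subpopulation (and the prototroph), a z-score gives the deviation from the DMSO vehicle-control population median.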
In the case of `CO/N=C(\C(=O)N[C@@H]1C(=O)N2C(C(=O)O)=C(CSC(=O)c3ccco3)CS[C@H]12)c1csc(N)n1` [Ceftiofur HCl], the “z-score of subpopulation abundance” value was -0.05.

Turning to `Cc1nc2n(c(=O)c1CCN1CCC(c3noc4cc(F)ccc34)CC1)CCCC2` [Risperidone], the “z-score of subpopulation abundance” value is 0.92.

Take `CC1(C)S[C@@H]2[C@H](NC(=O)[C@H](NC(=O)N3CCNC3=O)c3ccccc3)C(=O)N2[C@H]1C(=O)O` [Azlocillin sodium salt]: the “z-score of subpopulation abundance” value was -0.59.

Turning to `Cc1c(Cl)cccc1Nc1ccccc1C(=O)O` [Tolfenamic Acid], the “z-score of subpopulation abundance” value is -1.01.

Consider `O=C(N[C@H](CO)[C@H](O)c1ccc([N+](=O)[O-])cc1)C(Cl)Cl` [Chloramphenicol], for which the “z-score of subpopulation abundance” value is -0.01.

On to `Oc1c(Cl)cc(Cl)c2cccnc12` [Chloroxine], for which the “z-score of subpopulation abundance” value stood at 13.2.

Regarding `Cc1nc(C)c(Cl)c(O)c1Cl` [Clopidol], the “z-score of subpopulation abundance” value is 0.6.

Turning to `CCCN[C@H]1CCc2nc(N)sc2C1` [Pramipexole dihydrochloride], the “z-score of subpopulation abundance” value is -0.35.

For the compound `NNc1nncc2ccccc12` [Hydralazine HCl], the “z-score of subpopulation abundance” value is -1.09.

With `CCCN[C@H]1CCc2nc(N)sc2C1` [Pramipexole 2HCl Monohydrate], the “z-score of subpopulation abundance” value was -0.51.

`CN(C)CCCN1c2ccccc2CCc2ccc(Cl)cc21` [Clomipramine HCl]: the “z-score of subpopulation abundance” value was -0.49.

In the case of `C[C@@H](O)[C@H]1C(=O)N2C(C(=O)O)=C(S[C@@H]3CN[C@H](CNS(N)(=O)=O)C3)[C@H](C)[C@H]12` [Doripenem Hydrate], the “z-score of subpopulation abundance” value is -0.3.

As to `COc1ccnc(C[S+]([O-])c2nc3cc(OC(F)F)ccc3[nH]2)c1OC` (stereo not given) [Pantoprazole], the “z-score of subpopulation abundance” value is 1.49.

Turning to `Nc1nc(N)nc(-c2cc(Cl)ccc2Cl)n1` [Irsogladine], the “z-score of subpopulation abundance” value is -0.31.

`CC(c1cc2ccccc2s1)N(O)C(N)=O` (stereo not given) [Zileuton]: the “z-score of subpopulation abundance” value is -0.65.

On to `C[C@@H]1[C@H](O)[C@@H](C)/C=C/C=C/C=C/C=C/C=C/C=C/C=C/[C@H](O[C@@H]2O[C@H](C)[C@@H](O)[C@H](N)[C@@H]2O)C[C@@H]2O[C@](O)(C[C@@H](O)C[C@@H](O)[C@H](O)CC[C@@H](O)C[C@@H](O)CC(=O)O[C@H]1C)C[C@H](O)[C@H]2C(=O)O` [Amphotericin B], for which the “z-score of subpopulation abundance” value is -5.04.

As for `Cc1nnc(NS(=O)(=O)c2ccc(N)cc2)s1` [Sulfamethizole], the “z-score of subpopulation abundance” value was -1.02.

Turning to `C#C[C@]1(O)CC[C@H]2[C@@H]3CCc4cc(O)ccc4[C@H]3CC[C@@]21C` [Ethinyl Estradiol], the “z-score of subpopulation abundance” value was 0.36.

For the compound `CC(C)c1c(C(=O)Nc2ccccc2)c(-c2ccccc2)c(-c2ccc(F)cc2)n1CC[C@@H](O)C[C@@H](O)CC(=O)O` [Atorvastatin], the “z-score of subpopulation abundance” value worked out at 6.46.

As for `O=C(CCCN1CC=C(n2c(=O)[nH]c3ccccc32)CC1)c1ccc(F)cc1` [Droperidol], the “z-score of subpopulation abundance” value is -0.5.

With `NC[C@H]1O[C@H](O[C@H]2[C@H](O)[C@@H](O[C@H]3O[C@H](CO)[C@@H](O)[C@H](N)[C@H]3O)[C@H](N)C[C@@H]2N)[C@H](N)C[C@@H]1O` [Tobramycin], the “z-score of subpopulation abundance” value was -1.81.

In the case of `O=C1C(N(CO)C(=O)NCO)N(CO)C(=O)N1CO` (stereo not given) [Diazolidinyl urea], the “z-score of subpopulation abundance” value was -0.72.

For the compound `NC(=O)N1c2ccccc2CC(=O)c2ccccc21` [Oxcarbazepine], the “z-score of subpopulation abundance” value was -0.49.

For `CC(=O)NC[C@H]1CN(c2ccc(N3CCOCC3)c(F)c2)C(=O)O1` [Linezolid], the “z-score of subpopulation abundance” value was -0.56.

With `CN(CCOc1ccc(NS(C)(=O)=O)cc1)CCc1ccc(NS(C)(=O)=O)cc1` [Dofetilide], the “z-score of subpopulation abundance” value was -0.68.

Take `CNS(=O)(=O)CCc1ccc2[nH]cc(C3CCN(C)CC3)c2c1` [Naratriptan HCl]: the “z-score of subpopulation abundance” value is -0.46.

In the case of `Oc1c(I)cc(I)c2cccnc12` [Diiodohydroxyquinoline], the “z-score of subpopulation abundance” value turned out to be 2.75.

Regarding `CC[C@H]1OC(=O)[C@H](C)[C@@H](O[C@H]2C[C@@](C)(OC)[C@@H](O)[C@H](C)O2)[C@H](C)[C@@H](O[C@@H]2O[C@H](C)C[C@H](N(C)C)[C@H]2O)[C@](C)(O)C[C@@H](C)/C(=N\OCOCCOC)[C@H](C)[C@@H](O)[C@]1(C)O` [Roxithromycin], the “z-score of subpopulation abundance” value was determined as 0.59.

For the compound `COCCCC/C(=N\OCCN)c1ccc(C(F)(F)F)cc1` [Fluvoxamine maleate], the “z-score of subpopulation abundance” value is -0.64.

On to `CCN1CCN(C(=O)N[C@@H](C(=O)N[C@@H]2C(=O)N3C(C(=O)O)=C(CSc4nnnn4C)CS[C@H]23)c2ccc(O)cc2)C(=O)C1=O` [Cefoperazone], for which the “z-score of subpopulation abundance” value amounted to 0.43.

As for `CC(=O)OCC1=C(C(=O)O)N2C(=O)C(NC(=O)CSC(=NC(C)C)NC(C)C)C2SC1` (stereo not given) [Cefathiamidine], the “z-score of subpopulation abundance” value is -0.66.

With `CC[C@H](C)C(=O)O[C@H]1C[C@H](O)C=C2C=C[C@H](C)[C@H](CC[C@@H](O)C[C@@H](O)CC(=O)O)[C@H]21` [Pravastatin sodium], the “z-score of subpopulation abundance” value stood at 0.31.

As to `COc1cc(N)c(Cl)cc1C(=O)NC1CCN(CCCOc2ccc(F)cc2)CC1OC` (stereo not given) [Cisapride], the “z-score of subpopulation abundance” value is -0.08.

Consider `CN1CC(=O)N2[C@H](c3ccc4c(c3)OCO4)c3[nH]c4ccccc4c3C[C@@H]2C1=O` [Tadalafil], for which the “z-score of subpopulation abundance” value was 0.35.

Consider `CCCCCC(=O)O[C@]1(C(C)=O)CC[C@H]2[C@@H]3CCC4=CC(=O)CC[C@]4(C)[C@H]3CC[C@@]21C` [Hydroxyprogesterone caproate], for which the “z-score of subpopulation abundance” value stood at 1.49.

`C[N+]1(C)[C@@H]2C[C@@H](OC(=O)C(O)(c3cccs3)c3cccs3)C[C@H]1[C@@H]1O[C@@H]12` [Tiotropium Bromide hydrate]: the “z-score of subpopulation abundance” value was -0.8.

Turning to `CCCc1cc(C(N)=S)ccn1` [Protionamide], the “z-score of subpopulation abundance” value was -0.56.

Consider `COc1ccc(Cl)cc1C(=O)NCCc1ccc(S(=O)(=O)NC(=O)NC2CCCCC2)cc1` [Glyburide (Glibenclamide)], for which the “z-score of subpopulation abundance” value was 0.81.

Turning to `CSc1nc2cc(Cl)c(Oc3cccc(Cl)c3Cl)cc2[nH]1` [Triclabendazole], the “z-score of subpopulation abundance” value came to 5.63.

For the compound `O=C(O)c1cn(-c2ccc(F)cc2)c2cc(N3CCNCC3)c(F)cc2c1=O` [Sarafloxacin HCl], the “z-score of subpopulation abundance” value is -0.42.
